Only some compounds are listed: those with a hit (about 3.4% of all), similar ones and a draw of the others.
EWS-Fli block – EWS/Fli transcriptional activity inhibition; 0.67% of 350,000 active; inhibition, % at 12.6 µM; A673 NR0B1-luciferase reporter, viability-normalised;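 active means mean inhibition of at least 50% after viability correction, with every replicate also passing that limit; inconclusive means mean reaches 50% but only one of two replicates passes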;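 further: firefly luciferase signal divided by Alamar Blue viability fluorescence both relative to DMSO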
PAX8 inh HTS – PAX8 transcriptional activity inhibition | RMG-I TPO-luciferase reporter, SteadyGlo, 24 h | inhibition, % at 12.6 µM | 1.2% of 360,000 active | AID 652154;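 active means mean replicate inhibition at least 60% with every replicate also reaching 60%; inconclusive means only one of the two criteria is met; inactive means mean below 60% and not all replicates reaching 60%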;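 further: luciferase light reporting Pax8 driven TPO promoter activity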
PGC1a acetyl inh – modulators of PGC1a acetylation; 0.17% of 350,000 active; U2OS PGC1a acetylation, AlphaScreen anti-acetyl-lysine; with virally co-expressed GCN5 acetyltransferase; inhibition, % at 15.6 µM; AID 651687;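 active means every replicate shows inhibition of at least 40%; inconclusive means mean inhibition at least 40% but some replicate below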
LGR2 antag – blocks bursicon-induced cAMP signaling via Drosophila LGR2; inhibition, % at 9.99 µM; 0.35% of 380,000 active; HEK293 LGR2, CRE-luciferase, bursicon-stimulated, 4 h;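 active means drop in luminescence signal, shown as inhibition above about 50% in the replicate tests, limit read from the data, passing the limit was not always enough; inconclusive means probably only some replicates passing the limit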;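 further: agonist challenge used bursicon conditioned medium at about half maximal strength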
rRNA inh HTS – selective bacterial rRNA inhibition in E. coli; E. coli WT GFP vs humanized-ribosome RFP mutants, fluorescence, 24 h; stronger effect = lower value; DMSO median 0, no signal -100; GFP signal change (wild-type ribosome), % (no concentration beside the values); 1.6% of 350,000 active; AID 720706;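 active means significant combined selectivity score with lowered wild-type GFP, culture density cut under 30%, mutant RFP and density less affected; inactive means any of these conditions unmet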
SIRT5 block – blocks human SIRT5 desuccinylation of peptide. Q9NXA8. Purified SirT5, succinyl-peptide AMC, trypsin-coupled fluorescence. inhibition, % at 15 µM. 1.1% of 330,000 active; in the data active means inhibition above about 15%; inconclusive means no clear call, values can overlap the other calls
Target sequence (Q9NXA8 whole entry, looked up): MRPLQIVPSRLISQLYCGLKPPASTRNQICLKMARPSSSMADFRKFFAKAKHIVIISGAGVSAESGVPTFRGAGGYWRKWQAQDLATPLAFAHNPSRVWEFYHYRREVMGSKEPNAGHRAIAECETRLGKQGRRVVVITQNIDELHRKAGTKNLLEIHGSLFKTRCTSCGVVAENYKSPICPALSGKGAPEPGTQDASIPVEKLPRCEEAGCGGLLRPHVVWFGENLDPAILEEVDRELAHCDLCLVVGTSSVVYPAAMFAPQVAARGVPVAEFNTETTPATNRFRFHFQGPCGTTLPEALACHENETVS
AID977621 – growth inhibition of wild-type GFP E. coli, dose response, H69 mutant RFP, cherry-pick; shares compounds with rRNA inh HTS; E. coli wild-type GFP strain growth, fluorescence, 24 h; activity change, negative = inhibition at 50 µM; 1,900 tested, under 10 active; AID 977621;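 active means Wild-type ribosome reporter drop at least double the humanized mutant ribosome reporter drop, growth loss under a set limit; inconclusive means no clear call, values can overlap the other calls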;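 further: wild-type GFP and H69 mutant RFP strains grown together 50/50 in each well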
AID977628 – E. coli growth inhibition, wild-type GFP versus h24 humanized RFP strain, dose response, h24 mutant RFP vs wild-type GFP, cherry-pick; shares compounds with rRNA inh HTS; E. coli WT GFP strain growth, fluorescence, 24 h; activity change, negative = inhibition at 50 µM; 1,900 tested, under 10 active;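 active means compound lowering the normal-ribosome reporter at least twice as much as the humanized-ribosome reporter, growth loss under a set limit; inconclusive means no clear call, values can overlap the other calls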;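 further: wild-type GFP and h24 humanized RFP strains co-cultured 1 to 1 per well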
Hits are given with their value; . = inactive; ? = inconclusive; / = not tested or not shown.

SMILES | EWS-Fli block | PAX8 inh HTS | PGC1a acetyl inh | LGR2 antag | rRNA inh HTS | SIRT5 block | AID977621 | AID977628
Nc1c(C(=O)NCCc2ccccc2)c2nc3ccccc3nc2n1CCN1CCOCC1 | / | / | . | / | / | / | / | /
COc1ccc(C#Cc2ccc([C@@H]3[C@H](CO)N4CCCCN(C(=O)Cc5ccccc5)C[C@@H]34)cc2)cc1 | . | . | . | . | . | . | / | /
c1ccc(Nc2ccc3ccccc3c2)cc1 | . | / | . | . | -24 | . | . | .
CN1CCC(c2c[nH]c3ccccc23)C1 (stereo not given) | . | . | / | . | -23 | . | . | ?
Nc1c(C(=O)NCCN2CCOCC2)c2nc3ccccc3nc2n1Cc1ccccc1 | . | . | . | . | -36 | . | / | ?
